From PubChem BioAssay (NCATS) come the findings set out here.

Records with an inconclusive call do not appear. For some assays here: Potency and affinity values are given separately. Activity calls are given as the source filed them. Unless noted, the rule behind the calls is not given here.

For experiment [1] the following is noted: Ebola virus entry assay, green fluorescence channel.
For experiment [2] the following is noted: Ebola virus entry assay, blue channel fluorescence.
For experiment [3] the following is noted: Ebola virus entry assay, ratio channel.
The conditions of experiment [4]: Ebola virus entry assay, green channel fluorescence.
For experiment [5] the following is noted: Ebola virus entry assay, reporter ratio channel; Channel type: primary.
For experiment [6] the following is noted: Ebola virus entry assay, blue channel (ratio component).
Experiment [7] can be described thus: qHTS assay for measurement of the activity of small molecule inhibitors on Zika virus induced Caspase-3 activity in human astrocytoma cells (AID 1224859; active = well fitted inhibition curve with a large enough effect;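 note: plate controls were ZIKV-infected untreated cells for no effect and uninfected cells for full effect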). Conditions: SNB-19 ZIKV-induced caspase-3/7, luminescence, 6 h; series mostly up to 45.7 µM. In outline: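 A cell-based luminescent caspase-3/7 assay used SNB-19 cells infected with ZIKV (2 FFU/cell) for 6 h following 1 h compound pretreatment.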

Experiment [8] can be described thus: qHTS assay for measurement of the activity of small molecule inhibitors on Zika virus induced Caspase-3 activity in human iPSC derived neural progenitor cells (hNPCs) (AID 1224857; active = well fitted inhibition curve with a large enough effect; note: % of control where 0% means no effect; nearly all actives have a fitted effect of over 65% in size). To be noted: hNPCs ZIKV-induced caspase-3/7, Caspase-Glo luminescence, 6 h; series mostly up to 45.7 µM. In outline: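 In medium with heparin 2 ug/ml and cyclopamine 2 uM, hNPCs (350 cells/well) received compound for one hour and then Zika virus at 2 FFU/cell; caspase activity was measured by Caspase-Glo 3/7 luminescence 6 h post-infection.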
A general note: qHTS replaces the single test concentration by a dilution series.

A short description of experiment [9]: qHTS profiling of the MIPE4 collection as inhibitors of Plasmodium falciparum (3D7) proliferation (AID 743344).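 Note: scaled between DMSO vehicle wells and 0.29 µM artemisinin as full inhibition.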 Conditions: P. falciparum 3D7 in erythrocytes, SYBR Green DNA fluorescence, 72 h; at 28.5 µM (top of the series). In short, it runs like this:
(§1)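 Parasite DNA was quantified by SYBR Green I fluorescence (ex 485, em 535 nm) after overnight lysis in saponin/Triton buffer at room temperature. Cultures at 0.3% parasitemia and 2.5% hematocrit were first exposed to compound for 72 h at 37 C; signals were normalised to artemisinin (0.29 uM) and vehicle wells.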

A short description of experiment [10]: qHTS profiling of the MIPE4 collection as inhibitors of Plasmodium falciparum (DD2) proliferation (AID 743345). Conditions: P. falciparum Dd2 in erythrocytes, SYBR Green DNA, 72 h; at 28.5 µM (top of the series). In short, it runs like this: as §1
Experiment [11] is described as follows: qHTS profiling of the MIPE4 collection as inhibitors of Plasmodium falciparum (DD2) proliferation (Rep 2) (AID 743346). Conditions: P. falciparum Dd2 in erythrocytes, SYBR Green DNA, 72 h; at 28.5 µM (top of the series). In short, it runs like this: as §1
A short description of experiment [12]: qHTS profiling of the MIPE4 collection as inhibitors of Plasmodium falciparum (HB3) proliferation (AID 743347).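 Note: plate controls were DMSO vehicle wells for no effect and artemisinin wells for full effect.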 Conditions: P. falciparum HB3 in erythrocytes, SYBR Green DNA, 72 h; at 28.5 µM (top of the series). In short, it runs like this: as §1
Throughout, for efficacy: 0% is about no effect.

With `ClCc1cccc(Cl)c1`, the efficacy in experiment [1] is -21.7% (inactive). Moreover, the call in experiment [2], in experiment [3], in [4], in experiment [5], in experiment [6] and in experiment [7] was inactive.

Take `O=C(O)Cc1ccccc1`: in [1], the efficacy was -19.3% (inactive). The molecule was called inactive in [2], in experiment [3], in [4], in [5], in [6] and in experiment [7]. The Potency result in experiment [8] was “inactive”.

With `CCCOC(=O)Cc1ccc(OCC(=O)N(CC)CC)c(OC)c1`, the efficacy in experiment [1] was -14.5% (inactive). The outcome in experiment [2], in [3], in [4], in experiment [5], in experiment [6] and in experiment [7] was inactive.

Regarding `OC(O)C(Cl)(Cl)Cl`, the efficacy in experiment [1] is 18.1% (inactive). The molecule was called inactive in experiment [2], in experiment [3], in [4], in experiment [5], in experiment [6] and in experiment [7]. For the same molecule, in experiment [8], the Potency result is “inactive”.

As to `COc1ccc(CN2CCNCC2)c(OC)c1OC`, the efficacy in experiment [1] was 47.4% (inactive). Further, the outcome in [2], in experiment [3], in experiment [4], in [5], in experiment [6] and in experiment [7] was inactive.

On to `NCc1cccnc1`, for which, in experiment [1], the efficacy was -20.3% (inactive). Moreover, the outcome in experiment [2], in experiment [3], in experiment [4], in experiment [5], in [6] and in experiment [7] was inactive. The Potency entry in experiment [8] is “inactive”.

With `COc1ccc2c(C(=O)c3ccc(Cl)cc3)c(C)n(CC(=O)O)c2c1`, the efficacy in experiment [1] is 38% (inactive). Besides, the result in experiment [2], in experiment [3], in experiment [4], in [5], in [6] and in experiment [7] was inactive. Further, the Potency entry in experiment [8] was “inactive”.

In the case of `Cc1ncc2n1-c1ccc(Cl)cc1C(c1ccccc1F)=NC2`, the efficacy in experiment [1] was -12% (inactive). Further, the molecule was called inactive in [2], in experiment [3], in experiment [4], in [5], in experiment [6] and in [7].

As to `C[C@H]1C(=O)O[C@@H]2CCN3CC=C(COC(=O)[C@](C)(O)[C@]1(C)O)[C@H]23`, the efficacy in experiment [1] was 7.51% (inactive). Besides, the molecule was classed as inactive in experiment [2], in experiment [3], in experiment [4], in experiment [5], in [6] and in experiment [7]. In addition, the Potency result in experiment [8] was “inactive”.

As to `CC(C)[N+](C)(CCC(C(N)=O)(c1ccccc1)c1ccccc1)C(C)C`, the efficacy in experiment [1] is 13.5% (inactive). The outcome in experiment [2], in [3], in experiment [4], in experiment [5], in experiment [6] and in experiment [7] was inactive.

Consider `Cc1cccc(Cc2cnc[nH]2)c1C`, for which the efficacy in [1] was -25% (inactive). Besides, the molecule was classed as inactive in experiment [2], in experiment [3], in experiment [4], in experiment [5], in experiment [6] and in experiment [7]. For the same molecule, the Potency result in experiment [8] was “inactive”.

For `CN1C[C@@H](NS(=O)(=O)N(C)C)C[C@@H]2c3cccc4c3c(cn4C)C[C@H]21`, in experiment [1], the efficacy is 31.9% (inactive). In addition, the molecule was called inactive in experiment [2], in [3], in experiment [4], in experiment [6] and in experiment [7]. In addition, the concentration at half-maximal activity (AC50) (usually the midpoint of the concentration-response curve, whichever way the signal moves) in [5] is 39.8 µM (active).

With `C[C@]12CC[C@H](O)CC1=CC[C@@H]1[C@@H]2CC[C@]2(C)C(=O)CC[C@@H]12`, the efficacy in experiment [1] is 42.1% (inactive). Moreover, the outcome in experiment [2], in [3], in experiment [4], in experiment [5], in experiment [6] and in [7] was inactive. In experiment [8], the Potency entry was “inactive”.

For the molecule `O=C(CCl)c1ccc(Cl)cc1Cl`, the efficacy in [1] is -14.1% (inactive). Besides, the molecule was classed as inactive in experiment [2], in experiment [3], in experiment [4], in experiment [5], in [6] and in [7]. Further, in experiment [8], the Potency entry was “inactive”.

Turning to `Nc1ccccc1C(=O)OCC(O)CO` (stereo unspecified), the efficacy in experiment [1] was -15.8% (inactive). Also, the outcome in experiment [2], in experiment [3], in experiment [4], in [5], in experiment [6] and in [7] was inactive.

For `CC1Sc2c(C(=O)O)c(=O)c3cc(F)c(N4CCNCC4)cc3n21` (stereo unspecified), the efficacy in experiment [1] is 10.3% (inactive). The result in experiment [2], in experiment [3], in experiment [4], in experiment [5], in [6] and in [7] was inactive. In addition, the Potency result in experiment [8] is “inactive”.

Regarding `CCN(Cc1ccc(Cl)nc1)/C(=C/[N+](=O)[O-])NC`, the efficacy in experiment [1] is -11.7% (inactive). Further, the molecule was classed as inactive in experiment [2], in [3], in experiment [4], in [5], in experiment [6] and in experiment [7]. In addition, the Potency result in experiment [8] is “inactive”.

For `Nc1ccc(N)cc1`, in experiment [1], the efficacy is 15.4% (inactive). The outcome in [2], in experiment [3], in [4], in experiment [5], in experiment [6] and in [7] was inactive.

Turning to `C[N+](C)(C)CCOC(=O)C(O)(c1ccccc1)c1ccccc1`, in experiment [1], the efficacy is -27.9% (inactive). The call in [2], in experiment [3], in experiment [4], in experiment [5], in [6] and in experiment [7] was inactive.

As for `C#CCN(C)CCCOc1ccc(Cl)cc1Cl`, the efficacy in experiment [1] is -19.7% (inactive). Further, the AC50 in experiment [2] and in experiment [5] was 39.8 µM (active) each time. Further, the outcome in experiment [3] was inactive.

Take `COc1ccc(OC)c(CC(C)N)c1` (stereo unspecified): the efficacy in experiment [1] is 40.3% (inactive). The AC50 in experiment [2] and in [5] was 31.6 µM (active) each time. The outcome in experiment [3], in experiment [4] and in experiment [7] was inactive.

Regarding `CCN1CCCC1CNC(=O)C(O)(c1ccccc1)c1ccccc1` (stereo unspecified), the efficacy in experiment [1] is 28.7% (inactive). The half-maximal activity concentration (AC50) in experiment [2] is 15.8 µM (active); in experiment [3], 20 µM (active); in experiment [5], 20 µM (active). In addition, the outcome in [4] and in experiment [7] was inactive. In addition, the Potency result in experiment [8] was “inactive”.

For the molecule `O=C1NCN(c2ccccc2)C12CCN(CCCOc1ccc(F)cc1)CC2`, the efficacy in experiment [1] was -43.3% (inactive). Besides, the concentration at half-maximal activity (AC50) in experiment [2], in [3] and in experiment [5] was 3.16 µM (active) throughout. Moreover, the molecule was called inactive in experiment [4] and in experiment [7].

For the molecule `CCN(CC)CCOc1ccc(/C(=C(\Cl)c2ccccc2)c2ccccc2)cc1`, in experiment [1], the efficacy was -182% (inactive). In addition, the AC50 in [2] is 1.58 µM (active); in experiment [3] it was 1.26 µM (active); in [5] it was 1.26 µM (active).

On to `CCNC(=O)N1CCN(CCCC(c2ccc(F)cc2)c2ccc(F)cc2)CC1`, for which the efficacy in experiment [1] was 111% (inactive). Further, the half-maximal activity concentration (AC50) in experiment [2] is 12.6 µM (active); in experiment [3], 11.2 µM (active); in [5] it was 11.2 µM (active).

Molecule `NC(N)=NC(=O)c1nc(Cl)c(N)nc1N` had a parasite growth, % of DMSO control in experiment [9] of 116%. Further, the parasite growth remaining, % of DMSO control (lower = more inhibition) in experiment [10] stood at 94%. The parasite growth, % of control (lower = inhibition) in experiment [11] came out at 111%. In experiment [12], this molecule showed a growth, % of control of 87.1%. The efficacy in [1] is -17.5% (inactive). The molecule was classed as inactive in experiment [2], in [3], in experiment [4], in experiment [5] and in experiment [6].

Take `COc1cc(CC(C)N)cc2c1OCO2` (stereo unspecified): the efficacy in [1] is 23.1% (inactive). In addition, the AC50 in experiment [2] and in experiment [5] was 35.5 µM (active) throughout. The result in experiment [3], in experiment [4] and in [7] was inactive. In addition, the Potency result in experiment [8] is “inactive”.
